Rows were chosen to be rich in hits. Some 13% of all compounds tested hit in one or more screens of this group.
Lamin A splicing: qHTS Assay for Modulators of Lamin A Splicing; 0.01% of 200,000 active; AID 1487, 2009; Potency, µM (series often up to 46.1 µM), hits mostly inhibitors; HeLa LMNA splicing GFP/RFP minigene ratio, 48 h; active means well fitted inhibition curve with a large enough effect in the signal ratio, with a control signal flat, not every such curve was filed as active; inconclusive means small, poorly fitted or top-dose-only effect, or effect the other way, or a change in a side signal; the % refers to the signal ratio
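S3 HeLa cells stably expressing lamin A-EGFP splicing minigene plus DsRed2, 600 cells/well, 48 h compound exposure at 37C. Laser-scanning cytometry; analysed as GFP (500-530 nm)/RFP (575-640 nm) total intensity ratio; 0.5% DMSO vehicle.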
ALDH1A1 inh: qHTS Assay for Inhibitors of Aldehyde Dehydrogenase 1 (ALDH1A1) | Purified ALDH1A1, NADH fluorescence, propionaldehyde substrate | AID 1030, 2008 | 7.3% of 220,000 active | Aldehyde dehydrogenase 1A1 (Homo sapiens), P00352 | Potency, µM (highest dose often 75.3 µM), usual class: inhibitors; active means well fitted inhibition curve with a large enough effect, not every such curve was filed as active; inconclusive means small, poorly fitted or top-dose-only effect, or another doubt; inactive means no such curve, though single readings can be large or run the other way
miR-21 act: qHTS Assay for Modulators of miRNAs and/orActivators of miR-21 | HeLa miR-21 FLuc reporter, luciferase, 48 h | Potency, µM (highest dose often 38.3 µM), usual class: activators | 340,000 tested, under 10 active | AID 2288, 2010;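 further: miR-21 action dims this reporter so a rising signal means less miR-21 action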
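HeLa cells endogenously expressing miR-21, stably carrying CMV-driven firefly luciferase with a downstream miR-21 binding site, 2000 cells/well. Titrations up to approximately 40 uM, 48 hours; luciferase luminescence read.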
G9a block: qHTS Assay for Inhibitors of Histone Lysine Methyltransferase G9a. Histone-lysine N-methyltransferase EHMT2 (Homo sapiens), Q96KQ7. AID 504332, 2011. Potency, µM (series often up to 102 µM), actives largely listed as inhibitors. G9a H3K9 monomethylation, AlphaScreen, 2 h. 8.8% of 350,000 active; further: nearly all actives have a fitted effect of over 75% in size
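G9a (20 nM) was preincubated 15 min with compound, then reacted 2 h at room temperature with 500 nM biotin-H3K9 peptide and 20 µM SAM. Monomethyl-H3K9 detected by AlphaScreen using anti-H3K9me1 antibody.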
JMJD2E inh: qHTS Assay for Inhibitors of Human Jumonji Domain Containing 2E (JMJD2E); Lysine-specific demethylase 4E (Homo sapiens), B2RXH2; JMJD2E catalytic domain, FDH-coupled NADH fluorescence (FDH is formaldehyde dehydrogenase); Potency, µM (doses to about 57.1 µM), actives largely listed as inhibitors; 1.6% of 230,000 active; active means well fitted inhibition curve with a large enough effect, not every such curve was filed as active; inconclusive means small, poorly fitted or top-dose-only effect, or another doubt; inactive means no such curve, though single readings can be large or run the other way; further: nearly all actives have a fitted effect of over 50% in size
Target sequence (B2RXH2 1-337 limits assumed): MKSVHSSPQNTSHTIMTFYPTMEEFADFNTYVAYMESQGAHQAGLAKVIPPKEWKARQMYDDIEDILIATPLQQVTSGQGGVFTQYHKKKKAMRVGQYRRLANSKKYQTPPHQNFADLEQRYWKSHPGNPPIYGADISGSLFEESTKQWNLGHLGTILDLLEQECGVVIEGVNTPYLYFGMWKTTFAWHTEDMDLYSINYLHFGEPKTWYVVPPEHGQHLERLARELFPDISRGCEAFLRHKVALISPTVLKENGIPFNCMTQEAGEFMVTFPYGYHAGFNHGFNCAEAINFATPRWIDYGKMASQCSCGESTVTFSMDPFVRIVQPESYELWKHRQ
Sfp PPTase inh: qHTS Assay for Inhibitors of Bacillus subtilis Sfp phosphopantetheinyl transferase (PPTase); 4'-phosphopantetheinyl transferase ffp (Bacillus subtilis), Q9F4F7; Biochemical Sfp PPTase activity, qHTS; Potency, µM, hits mostly inhibitors; 3.5% of 310,000 active;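 further: the enzyme is Sfp with the accession as filed and its product quenches rhodamine fluorescence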
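Fluorescence-quenching assay: 15 nM Sfp-PPTase preincubated 15 min at room temperature with compound, then 5 uM rhodamine-CoA and 12.5 uM BHQ-2-labelled YbbR peptide added. Fluorescence (ex 525/em 598 nm) read at start and after 30 min; difference gives rate.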
A number is an active result; . = inactive; ? = inconclusive; / = no result shown; [ ] = dose if it differs, or a comment. Unless noted, the call rests on the fitted dose curve; in most records, active means well fitted curve in the direction sought with a large enough effect; inconclusive means small, poorly fitted or top-dose-only effect, or another doubt; inactive means no such curve, though single readings can be large; an effect the other way counts as inactive or inconclusive.

SMILES	Lamin A splicing	ALDH1A1 inh	miR-21 act	G9a block	JMJD2E inh	Sfp PPTase inh
COc1cc(C(=O)N2CCC(NC(=O)C(Cc3ccc(C)cc3)NC(C)=O)CC2)cc(OC)c1OC (stereo not drawn)	.	.	.	.	.	.
O=c1c(-c2cccc(F)c2)nc2cncnc2n1-c1ccccc1	/	.	/	.[12.7 µM]	/	.
Cc1ccc(C(=O)Nc2onc(C)c2C#N)cc1	?	25.1µM	.	.	.	.
CCC(C(=O)O)n1c2ccccc2c2cn[nH]c(=O)c21 (stereo not drawn)	/	/	.	45µM	/	.
CN(C1CCCCC1)S(=O)(=O)c1ccc2c(c1)c(=O)c(C(=O)NCc1ccccc1Cl)cn2C	/	/	.	.	/	/
Cc1nc(N2CCN(C(=O)c3ccco3)CC2)c2oc3ccccc3c2n1	?	28µM	.	?	.	.
CCOc1ccc(NC(=O)Nc2cc3c(cc2N2CCCCC2)n(C)c(=O)n3C)cc1	/	/	.	.	/	/
COc1ccc(N2CCN(C(=O)c3ccc4nc(N5CCCCC5)sc4c3)CC2)cc1	.	?	.	8.91µM	.	.
CCCCNCCOCCOc1ccc(Cl)cc1Br	.	.	.	7.9µM	?	.
COc1cccc(/C=C2\SC(=S)N(CC3CCCO3)C2=O)c1 (stereo not drawn)	.	3.16µM	.	28.2µM	.	.
COc1ccc(O)c(C(=O)c2cc(C#N)c(=O)n(CC3CCCO3)c2)c1 (stereo not drawn)	?	25µM	.	/	.	.
C/C=C/c1ccc(OCCNCc2ccccc2)c(OC)c1	/	/	.	?	/	.
COCCn1c(SCC(=O)c2c(C)[nH]c3ccccc23)nc2cc(C(=O)NC(C)C)ccc2c1=O	/	/	.	.	/	/
COc1ccc(C(=O)NC(=S)NNC(=O)c2ccc(O)cc2)cc1[N+](=O)[O-]	/	/	.	32µM	/	.
O=C(O)c1cccc(N/N=C/c2cccc3ccccc23)c1	/	/	.	35µM	/	.
O=C1c2ccccc2NC(c2ccc(-c3ccc(F)cc3)o2)N1O (stereo not drawn)	/	/	/	.[0.501 µM]	/	/
COc1ccc(N=C2CCCN2CC(N)=O)cc1	.	.	.	.	.	.
CCOc1ccc(CNC(=O)C2CCCN(c3nn4cc(-c5ccc(OC)cc5)nc4s3)C2)cc1 (stereo not drawn)	?	/	.	.	/	/
Cc1cccc(Oc2ccccc2NC(=O)CSCC(=O)Nc2cc(C)on2)c1	/	/	/	10µM	/	/
O=C(O)c1ccccc1OCC1CCCO1 (stereo not drawn)	/	/	.	.	/	.
CCc1ccc(S(=O)(=O)c2cn(CC)c3cc(N4CCOCC4)c(F)cc3c2=O)cc1	.	/	.	.	/	/
CC(C)c1cc(C(=O)Nc2sc3c(c2C#N)CCC3)no1	?	17.8µM	.	?	.	?
O=C(O)c1cc([N+](=O)[O-])c(NCCC2=CCCCC2)c([N+](=O)[O-])c1	/	10µM	.	50µM	.	.
COc1ccc(CC(NC(C)=O)C(=O)NC2CCN(C(=O)C3CCCCC3)CC2)cc1OC (stereo not drawn)	/	/	.	.	/	.
Cc1ccsc1-c1n[nH]c(=S)n1CC(C)C	?	25µM	.	?	.	?
SMILES	Lamin A splicing	ALDH1A1 inh	miR-21 act	G9a block	JMJD2E inh	Sfp PPTase inh
CCN(c1ccccc1)S(=O)(=O)c1ccc(Cl)c(C(=O)NCC2CCCO2)c1 (stereo not drawn)	/	.	.	.	.	.
O=C1c2ccccc2C(=O)c2c(NCCc3ccc(O)cc3)ccc(NCCc3ccc(O)cc3)c21	/	/	/	1.8µM	/	/
Cc1nc(SCCC(C)C)c([N+](=O)[O-])[nH]1	.	?	.	28µM	.	.
COc1ccc(/C=C/c2nc(C#N)c(N3CCC(C(N)=O)CC3)o2)cc1OC	/	/	.	.	/	/
CN(C(=O)CSCC(=O)O)C1CCCCC1	.	2µM	.	.	.	.
CCc1nn(CC(=O)NCCCN2CCc3ccccc3C2)c(=O)c2cc3sccc3n12	.	?	.	45µM	.	?
COc1ccc(OC)c(NC(=O)NNC(=O)c2cc3occc3[nH]2)c1	/	/	.	50µM	/	.

Screens as filed in PubChem.
